Rows were chosen to be rich in hits. Some 0.4% of all compounds tested hit in one or more screens of this group.
UDG counter: blocks uracil-DNA glycosylase in AID counter-screen; Potency, µM (doses to about 115 µM), for inactives: at the highest dose activity change, negative = inhibition, hits mostly inhibitors; FRET deamination/UDG coupled assay, UDG read, 4 h; 91,000 compounds, 0.14% hits; note: nearly all actives have a fitted effect of over 65% in size
AID inh: inhibitors of human activation induced cytidine deaminase; AID deamination FRET fluorescence, UDG-coupled, 4 h; Potency, µM (series often up to 115 µM), hits mostly inhibitors; 91,000 compounds, 0.32% hits; AID 1347428; note: nearly all actives have a fitted effect of over 25% in size
Target sequence (Q9GZX7 whole entry, looked up): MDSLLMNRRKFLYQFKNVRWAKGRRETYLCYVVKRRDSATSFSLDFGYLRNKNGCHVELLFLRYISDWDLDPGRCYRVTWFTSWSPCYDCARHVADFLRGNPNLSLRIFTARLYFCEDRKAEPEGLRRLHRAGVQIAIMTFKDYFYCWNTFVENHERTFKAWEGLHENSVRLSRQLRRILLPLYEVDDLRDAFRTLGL
Numbers without * were called inactive; i = inactive; ? = inconclusive; ! = not confirmed by another sample; [ ] = remark or other dose. Calls come from the whole dose curve; as a rule, active = well fitted curve in the direction sought with a large enough effect; inconclusive = small, poorly fitted or top-dose-only effect, or another doubt; inactive = no such curve, though single readings can be large; an effect the other way counts as inactive or inconclusive. % is set by controls: 0 for no effect and ±100 for the full control effect; potency is the fitted concentration of half-maximal effect.

SMILES | UDG counter | AID inh
NCC(O)c1ccc(O)c(O)c1 (configuration not stated) | -2% | i
CCc1ccc(-c2cc(C(=O)NCc3ccco3)c3ccccc3n2)cc1 | 1% | i
Cc1ccccc1-c1nc(CN2CCCC(C(=O)NCc3ccc(Cl)cc3)C2)c(C)o1 (configuration not stated) | ? | i
CCOc1ccc(C(=O)Nc2sc(C)c(CC)c2C#N)cc1 | -5% | i
Cc1ccc(C)c(N2CCN(C(=O)C3CCN(Cc4nc(-c5cccc(Cl)c5)oc4C)CC3)CC2)c1 | 89µM* | i
O=C(c1ccc2c(Cl)c3c(nc2c1)CCCC3)N1CCN(c2ccc(Cl)cc2)CC1 | 1% | i
COC(=O)c1sc(N2C(=O)C(=O)/C(=C(/O)c3ccc(C)c(F)c3)C2c2ccccc2F)nc1C (configuration not stated) | -5% | 79µM*
CC(=O)Nc1ccc(CNC(=O)c2nccnc2N)cc1 | 2% | i
CCOc1ccc(-c2nc(CSCC(=O)N3CCN(c4ccc(F)cc4)CC3)c(C)o2)cc1 | -9% | i
CCN(CC)S(=O)(=O)c1ccc(/C=C/C(=O)OCC(=O)C(C)(C)C)cc1 | 1% | i
CC(=O)C1=CC[C@H]2[C@@H]3CC[C@H]4C[C@@H](O)CC[C@]4(C)[C@H]3CC[C@]12C | -7% | i
CC(C)(C)OC(=O)N1CCC(c2c(C(=O)N3CCN(c4ccccc4F)CC3)cnn2-c2ccccc2Cl)CC1 | ? | 50µM*
C=Cc1ccc(Cn2c(=O)n(-c3cccc(Cl)c3)c(=O)c3c4c(sc32)CN(C(C)=O)CC4)cc1 | 79µM* | ?
COc1cccc(-c2nn(C)c3sc(C(=O)N4CCN(c5cccc(C)c5)C(C)C4)cc23)c1 (configuration not stated) | ? | 40µM*
COc1ccc(NC(=O)CCS(=O)(=O)c2nc(-c3cccs3)cc(C(F)(F)F)n2)cc1 | -7% | i
CC(C)c1cc(=O)oc2cc(OS(=O)(=O)c3ccc(F)cc3)ccc12 | -5% | i
CCCC(=O)n1nc(NCc2ccc(OCC)cc2)nc1NCc1ccc(OCC)cc1 | 5% | i
CC(C)c1ccc(NC(=S)NNC(=O)C(N)=O)cc1 | -6% | i
Cc1ccc(CN(C(=O)COc2ccc(Cl)cc2Cl)C2CCS(=O)(=O)C2)o1 (configuration not stated) | -12% | i
COc1ccccc1OCCCSc1nc(-c2ccc(C(C)(C)C)cc2)nc2cc(=O)[nH]n12 | 1% | ?
CC1CCCCN1C(=O)CSc1nc2ccccc2nc1Cc1ccccc1 (configuration not stated) | -19% | 50µM*
O=C(Nc1cccc(Cl)c1)c1c(NC(=O)C(F)(F)F)sc2c1CCCC2 | -2% | ?
CCC(=O)Oc1c(Sc2ccc(Cl)cc2)c(C)nn1C(C)(C)C | 79µM* | i
COc1ccc2nc(Nc3nc(-c4ccccc4)cc(=O)[nH]3)nc(C)c2c1 | 0% | i
COc1ccc(OCc2nc3ccccc3n2Cc2ccc(C(C)(C)C)cc2)cc1 | -25% | ?
SMILES | UDG counter | AID inh
CCCc1ccc(NC(=O)c2n[nH]c(=O)c3ccccc23)cc1 | -2% | i
O=C(NCc1ccc2c(c1)OCO2)c1ccc(-c2csc(C3CC3)n2)cc1 | -8% | i
CCc1ccc(-n2c(=O)c3c(C)c(C(=O)N(C)C)sc3n(Cc3ccccc3F)c2=O)cc1 | 0%[57.5 µM] | i
Cc1ccsc1-c1nc(-c2ccc3c(c2)CCO3)cs1 | -8% | i
Cc1cc(C)cc(OCC(=O)N(Cc2cccs2)c2ccc(Cl)cc2)c1 | -5% | 22µM*
COc1cc(OC)c(N(C)C(=O)c2cc3c(s2)-c2ccccc2OC3)cc1Cl | -6% | i
COc1ccc(-n2c(Cc3ccccc3)nnc2SCc2nc(-c3ccccc3C)no2)cc1 | -29% | 32µM*
CCN(CC)CCNC(=O)c1ccc2c(=O)n3nc(Nc4ccccc4OC)sc3nc2c1 | 2% | 71µM*
COc1ccc(Nc2ncc3c(n2)CCN(Cc2ccc(Br)s2)C3)c(OC)c1 | -8% | i
CCc1ccc(NC(=O)c2oc3c(c2C)-c2[nH]ncc2CC3)cc1 | -17%[57.5 µM] | ?
Clc1ccccc1-c1nnc(SCc2nc(-c3ccccc3)no2)n1-c1ccccc1 | 79µM* | ?
CCCc1nc2ccccc2c(C(=O)OCC(=O)NC(=O)NC)c1CC | 1% | i
COc1ccc(Br)cc1CNC(=O)c1cnc2sc(N3CCCCCC3)nn2c1=O | -6% | 18µM*
COc1ccc(-c2nc3ccccc3n2Cc2ccc(Cl)cc2)cc1 | ? | 45µM*
CCC(CC)NC(=O)COc1ncnc2ccc(Br)cc12 | 1% | i
O=C(CSc1cccc2cccnc12)NNC(=O)C(c1ccccc1)c1ccccc1 | -12% | i

Screens (PubChem BioAssay)
